Measured values from PubChem BioAssay (NCI).
This is part of a sample that, as a whole, favours compounds with a hit. Of some 83,000 tested, about 20% had one in any assay.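 Single-concentration screen, 48 h exposure, 96-well plates. Endpoint: percent growth. Below 10 = active.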 A number with no mark means an inactive call. Active and inactive are the calls of the source.

tested on: HL-60(TB) leukemia; assay: NCI-60 one-dose screen, 48 h (100 = growth as untreated, 0 = no growth, -100 = all killed); details: 10 µM unless noted

| SMILES | growth |
| --- | --- |
| CCc1ccc(-c2ccc(=O)n(-c3ccc(S(N)(=O)=O)cc3)n2)cc1 | -4.27% (active) |
| Oc1ccccc1/C=N/N1CCCCCC1 | 86.7% |
| Clc1cccc(Cl)c1CSc1nc2ccccc2n2cccc12 | 94.3% |
| C#C[C@]1(O)CC[C@H]2[C@@H]3CC=C4c5sc(-c6cccc(Br)c6)nc5CC[C@]4(C)[C@H]3CC[C@@]21C | 77.9% |
| C=C(C)[C@@H]1CC[C@]2(C(=O)O)CC[C@]3(C)[C@H](CC[C@@H]4[C@@]5(C)C[C@@H](CC#Cc6ccc(C(C)=O)s6)[C@H](O)C(C)(C)[C@@H]5CC[C@]43C)[C@@H]12 | 54% |
| NC1(C(=O)N[C@@H](CCO)c2ccc(Cl)cc2)CCN(c2ncnc3[nH]ccc23)CC1 | 60.7% |
| COc1cc(C)ccc1C(=O)c1ccc(C)cc1OC | 8.59% (active) |
| CCn1c(C)nc2cc(C(N)=O)ccc21 | 79.7% |
| OCC1OC(OC2C(O)C(CO)OC2(CO)OC2OC(CO)C(O)C(O)C2O)C(O)C(O)C1O (stereo unspecified) | 129% |
| O=C(c1ccccc1)N1N=C(c2ccc(-n3ccc(C(F)(F)F)n3)cc2)CC1c1ccc[nH]1 (stereo unspecified) | 93.3% |
| OC(c1cc(-c2ccccc2)nc2ccc(Cl)cc12)C1CCCCN1 (stereo unspecified) | 49.7% |
